# Activity calls are given as the source filed them. No rule for the calls is given here.
# Biological target: Pantothenate synthetase (Mycobacterium tuberculosis (strain ATCC 25618 / H37Rv)) (UniProt P9WIL5)
# Test: Coupled enzyme confirmation of inhibitors against recombinant Mtb PanC (AID 375);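 also: 0% = full reaction with vehicle and 100% = no enzyme background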
# Conditions: coupled enzyme assay; at 10 µM, active compounds read high
# Chain of Pantothenate synthetase (Mycobacterium tuberculosis (strain ATCC 25618 / H37Rv)) (P9WIL5 whole entry, looked up): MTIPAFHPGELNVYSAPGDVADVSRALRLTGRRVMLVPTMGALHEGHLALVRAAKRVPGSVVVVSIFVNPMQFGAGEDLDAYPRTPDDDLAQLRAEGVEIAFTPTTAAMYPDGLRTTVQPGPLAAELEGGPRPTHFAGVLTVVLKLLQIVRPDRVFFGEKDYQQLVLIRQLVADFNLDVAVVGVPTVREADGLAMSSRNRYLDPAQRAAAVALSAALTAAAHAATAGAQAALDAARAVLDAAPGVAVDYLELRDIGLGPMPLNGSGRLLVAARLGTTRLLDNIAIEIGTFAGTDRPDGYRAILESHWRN
row,SMILES,inhibition
1,CCCN(CCC)S(=O)(=O)c1ccc(NS(C)(=O)=O)cc1,0% (inactive)
2,CC(=O)CC(=O)Nc1ccccc1NC(C)=O,3% (inactive)
3,COc1ccc(-c2nnc(SCC(=O)NC(=O)NCc3ccco3)o2)cc1,0% (inactive)
4,N#Cc1nc(-c2ccco2)oc1NCCc1ccccc1,0% (inactive)
5,Cc1cc2nc3c(nc2cc1C)C1(C(=O)O)CCC3(C)C1(C)C (stereo not given),0% (inactive)
6,O=C(Cc1cccs1)N(c1ccccc1)C1C=CS(=O)(=O)C1 (stereo not given),3% (inactive)
7,CCOc1ccc(NC(=O)CN(c2cc(C)cc(C)c2)S(=O)(=O)c2c(C)noc2C)cc1,7% (inactive)
8,O=C(NCC1CCCCN1)c1cc(OCC(F)(F)F)ccc1OCC(F)(F)F (stereo not given),3% (inactive)
9,Cc1ccc(C(=O)OCC(=O)Nc2ccc3c(c2)OCO3)o1,4% (inactive)
10,Cc1ccc(OCCC(=O)OCC(=O)C(C)(C)C)cc1,8% (inactive)
11,Cn1c(-c2ccccc2)cc(=O)c2ccccc21,0% (inactive)
12,N#Cc1c(-c2ccccc2)nc(N2CCCCCC2)[nH]c1=O,0% (inactive)
13,Cc1cc(Cl)ccc1OCCCC(=O)NO,0% (inactive)
14,O=C(CCc1ccccc1)Nc1ccncc1,0% (inactive)
15,CCn1c(SCC(=O)Nc2ccccc2N2CCCCC2)nc2c1c(=O)n(C)c(=O)n2C,2% (inactive)
16,Cn1c(Cc2ccccc2)nnc1SCC(=O)c1ccc(Br)s1,0% (inactive)
17,COc1cc(CO)cc(-c2cc(CO)cc(OC)c2OC)c1OC,0% (inactive)
18,O=C(c1cccnc1)N1CCN(Cc2ccc3c(c2)OCO3)CC1,0% (inactive)
19,COc1ccc(N(C(=O)c2ccco2)S(=O)(=O)c2cc(OC)ccc2OC)cc1,0% (inactive)
20,CC(=O)Nn1c(C)nnc1-n1nc(C)cc1C,0% (inactive)

row,SMILES,inhibition
1,O=C(NCCc1cccc(Cl)c1)c1cccnc1,12% (inactive)
2,CCCC1(C(=O)OCC)NC(c2ccc(N(C)C)cc2)C2C(=O)N(c3ccc(F)cc3)C(=O)C21 (stereo not given),3% (inactive)
3,Cc1nnc(N(C)C(=O)c2cccnc2)s1,0% (inactive)
4,COc1cccc(C(=O)Nc2cccc(C(=O)N3CCOCC3)c2)c1,2% (inactive)
5,CC1CCN(Cc2nc3c(c(=O)n(C)c(=O)n3C)n2Cc2cccc3ccccc23)CC1,0% (inactive)
6,Cc1ccccc1-c1nc(CN2CCC(C(=O)NCCCN3CCOCC3)CC2)c(C)o1,5% (inactive)
7,CC(=O)N1CCN(S(=O)(=O)c2cccc(C(=O)Nc3ccc4c(c3)CCC4)c2)CC1,0% (inactive)
8,O=C(Nc1cccc(-c2nnc(-c3ccccc3)o2)c1)C1CCCCC1,0% (inactive)
9,COc1ccc(S(=O)(=O)N(C)C2CCN(C)CC2)cc1,0% (inactive)
10,CC(C)N(C=O)C1(C(=O)NC2CCCCC2)CCCCC1,4% (inactive)
11,Cc1nn(-c2ccccc2)c(Cl)c1C1C(C#N)=C(N)OC2=C1C(=O)CC(C)(C)C2 (stereo not given),0% (inactive)
12,CN1CCN(C2=C(Cl)C(=O)N(c3cccc(Cl)c3)C2=O)CC1,3% (inactive)
13,O=c1c2ccc(-c3nnc4n3-c3ccccc3SC4)cc2nc2n1CCCCC2,0% (inactive)
14,Cc1ccc(Cn2nnnc2CN2CCC(O)(c3ccccc3F)CC2)cc1,0% (inactive)
15,COc1ccc2nc(NC(=O)CSc3nnc(-c4ccoc4C)n3C)sc2c1,2% (inactive)
16,O=C(Cn1nc(Cc2ccncc2)c2ccccc2c1=O)N1CCN(C(=O)c2ccco2)CC1,0% (inactive)
17,COC(=O)c1ccccc1NC(=O)C12CCC(C)(C(=O)O1)C2(C)C (stereo not given),0% (inactive)
18,COc1ccc(CCN(C)CCCC(C#N)(c2ccc(OC)c(OC)c2)C(C)C)cc1OC (stereo not given),0% (inactive)
19,Cc1c(C(=O)NCc2ccccc2)oc2c1C(=O)CCC2,0% (inactive)
20,Cc1ccsc1C1C2=C(CCCC2=O)Nc2ncnn21 (stereo not given),0% (inactive)

# Reference: PubChem BioAssay
